From PubChem BioAssay (NCATS)
Inconclusive results are not listed. Active and inactive are the calls of the source. The call rests on the fitted dose curve; in most records, active means well fitted inhibition curve with a large enough effect; inconclusive means small, poorly fitted or top-dose-only effect; inactive means flat fitted curve, though single readings scatter.

What was measured:
Assay in all cases: qHTS profiling for inhibitors of Plasmodium falciparum proliferation (AID 504749); further: nearly all actives have a fitted effect of over 60% in size
Conditions in all cases: P. falciparum in erythrocytes, SYBR Green DNA, 72 h; series mostly up to 28.7 µM
[1] = test system: 7G8
Method in brief: (§1)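 Quantitative HTS: compounds pinned into medium, infected erythrocytes added (0.3% parasitemia, 2.5% hematocrit), 72 h culture at 37 C under 5% CO2. Saponin/Triton lysis with SYBR Green I, overnight RT, then fluorescence read.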

[2] = test system: AA1029
Method in brief: as §1

[3] = test system: AS120
Method in brief: as §1

[4] = test system: ATS189
Method in brief: as §1

[5] = test system: ATS95
Method in brief: as §1

[6] = test system: C2A
Method in brief: as §1

[7] = test system: CP185
Method in brief: as §1

[8] = test system: CP192
Method in brief: as §1

[9] = test system: CP194
Method in brief: as §1

[10] = test system: CP201
Method in brief: as §1

[11] = test system: CP211
Method in brief: as §1

[12] = test system: CP217
Method in brief: as §1

[13] = test system: CP237
Method in brief: as §1

[14] = test system: CP238
Method in brief: as §1

[15] = test system: CP247
Method in brief: as §1

[16] = test system: CP252
Method in brief: as §1

[17] = test system: CP191
Method in brief: as §1

[18] = test system: CP215
Method in brief: as §1

[19] = test system: CP250
Method in brief: as §1

[20] = test system: CP203
Method in brief: as §1

Measured: Potency
Potency means the concentration at half of the fitted maximal effect.

N#CC(C#N)=Cc1ccc(O)c(O)c1
active: [1] 8.91 µM
not listed: [17] | [18] | [19] | [20]
inactive: all other assays above

CCC1(C2=NCCN2)Cc2ccccc2O1 (stereo not drawn)
active: [2] 11.2 µM | [4] 7.94 µM | [5] 8.91 µM | [7] 10 µM | [13] 10 µM
inactive: [8]

Cn1c(CCCC(=O)O)nc2cc(N(CCCl)CCCl)ccc21
not listed: [1] | [20]
inactive: all other assays above

CC(C)(C)NCC(O)c1cc(Cl)c(N)c(Cl)c1 (stereo not drawn)
active: [1] 7.94 µM | [13] 7.94 µM
inactive: [6] | [10] | [11] | [12] | [15] | [19]

Fc1ccc(C(OCCN2CCN(CCCc3ccccc3)CC2)c2ccc(F)cc2)cc1
active: [1] 3.55 µM | [2] 7.08 µM | [3] 4.47 µM | [4] 8.91 µM | [5] 7.94 µM | [6] 11.2 µM | [7] 10 µM | [17] 10 µM | [11] 13.5 µM | [12] 8.91 µM | [13] 10 µM | [14] 12.6 µM | [15] 10 µM | [16] 11.2 µM

CC(C)NCC(O)c1ccccc1Cl (stereo not drawn)
inactive: [10]
active: [1] 4.47 µM | [2] 4.47 µM | [3] 12.6 µM | [5] 11.2 µM | [12] 10 µM | [13] 5.01 µM

C[C@]12C/C(=C/O)C(=O)C[C@@H]1CC[C@@H]1[C@@H]2CC[C@@]2(C)[C@H]1CC[C@]2(C)O
not listed: [1] | [15] | [17]
inactive: all other assays above

NP(N)(=O)NC(=O)c1ccc(F)cc1
not listed: [7]
inactive: all other assays above

Oc1cc(Cl)ccc1Oc1ccc(Cl)cc1Cl
active: [1] 1.12 µM | [2] 7.94 µM | [3] 3.98 µM | [4] 7.08 µM | [5] 10 µM | [17] 11.2 µM | [8] 12 µM | [9] 13.5 µM | [18] 13.5 µM | [12] 7.94 µM | [13] 7.08 µM | [14] 10 µM | [16] 7.94 µM

c1ccc2c(c1)Nc1ccccc1S2
active: [17] 7.94 µM | [15] 10 µM | [19] 4.47 µM
inactive: [3] | [10] | [14]

Oc1ccc(Cl)cc1Cc1ccccc1
active: [1] 2 µM | [3] 8.91 µM
inactive: [6] | [7] | [10] | [11] | [14] | [19]

N[C@@H](Cc1ccc(N(CCCl)CCCl)cc1)C(=O)O
inactive: [8] | [10] | [11] | [18]
active: [1] 11.2 µM

C#CCOC(C(=O)OCCN(C)C)(c1ccccc1)c1ccccc1
active: [1] 10 µM
not listed: [2] | [20]
inactive: all other assays above

O=c1[nH]c2ccccc2n1C1CCN(CCCC(c2ccc(F)cc2)c2ccc(F)cc2)CC1
active: [18] 13.5 µM | [13] 7.94 µM
not listed: [1] | [3] | [9] | [11] | [17] | [20]
inactive: all other assays above

O=[N+]([O-])c1cc([As](=O)(O)O)ccc1O
active: [1] 3.98 µM | [2] 3.16 µM | [3] 3.16 µM | [17] 3.16 µM | [12] 3.16 µM | [13] 3.16 µM | [19] 3.16 µM | [16] 3.16 µM

c1ccc2c(c1)OCC(C1=NCCN1)O2 (stereo not drawn)
not listed: [1] | [13] | [15] | [20]
inactive: all other assays above

c1ccc(C2CC2)c(OCC2=NCCN2)c1
not listed: [1] | [13] | [15] | [20]
inactive: all other assays above

CCN(CC)CCN1C(=O)CN=C(c2ccccc2F)c2cc(Cl)ccc21
inactive: [3] | [6] | [17] | [8] | [10] | [18] | [12] | [15] | [19] | [16]

CN1C(=S)CN=C(c2ccccc2)c2cc(Cl)ccc21
not listed: [8] | [15] | [20]
inactive: all other assays above

C=C1CC[C@@]2(O)[C@H]3Cc4ccc(O)c5c4[C@@]2(CCN3CC2CC2)[C@H]1O5
not listed: [13] | [17] | [20]
inactive: all other assays above
